PfHsp90 yeast 2: reduces growth (ATP signal) of yeast expressing P. falciparum Hsp90; inhibition, % at 9.4 µM; 0.32% of 310,000 active; S. cerevisiae expressing PfHsp90, BacTiter-Glo ATP, 48 h; yeast lacking PDR1 and PDR3 efflux regulators;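 active = every replicate shows inhibition above about 80%, whatever the replicate mean, limit read from the data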;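 also: 0% = DMSO neutral controls and 100% = 20 µM radicicol positive controls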
V-ATPase pHluor: regulators of yeast V-ATPase proton transport | S. cerevisiae, pHLuorin cytosolic pH fluorescence | response, % at 10 µM | 0.37% of 350,000 active | AID 504577; in the data active = response mostly above about 7.3%, no sharp cut-off; inactive = mostly below about 5.4%; also: actives read high
tim10-1 inh: inhibits growth of tim10-1 mutant yeast | S. cerevisiae tim10-1 ts strain growth, BacTiter-Glo, 24 h | inhibition, % at 20 µM | 2.2% of 330,000 active;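 active = inhibition of at least 40%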;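 also: mutant grown at 25 °C; 0% = DMSO wells with yeast and 100% = wells holding no yeast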
tim23-1 inh: tim23-1 yeast growth inhibition. S. cerevisiae tim23-1 growth, BacTiter-Glo luminescence, 24 h. inhibition, % at 20 µM. 1.3% of 330,000 active. AID 463212;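 active = growth inhibition of the mutant yeast at or above 50%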;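 also: temperature-sensitive mutant grown at 25 °C; plate controls were DMSO-treated mutant yeast for no effect and medium wells lacking yeast for full effect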
TIM10 inh: growth inhibitors of TIM10 yeast strain | S. cerevisiae TIM10 strain growth, BacTiter-Glo luminescence, 24 h | inhibition, % at 10 µM | AID 463195 | 1.4% of 330,000 active;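 active = inhibition of 40% or more at the single tested concentration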;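 also: wild-type TIM10 isogenic control strain grown at permissive 25 °C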
tim10-1 conf: confirmation of tim10-1 mutant yeast growth inhibitors. shares compounds with tim10-1 inh. S. cerevisiae tim10-1 ts strain growth, BacTiter-Glo, 24 h. inhibition, % at 20 µM. 56% of 7,400 active. AID 463213;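 active = inhibition of yeast growth at or above a set limit in either of two repeat tests at 20 µM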;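 also: tim10-1 mutant grown at permissive 25 °C to find synthetic lethal compounds; 0% = DMSO yeast wells and 100% = medium wells without yeast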
TIM10 conf: confirmation of TIM10 yeast growth inhibitors; AID 463215; inhibition, % at 10 µM; 63% of 4,600 active; shares compounds with TIM10 inh; S. cerevisiae tim10 strain growth, BacTiter-Glo luminescence, 24 h;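 active = inhibition of yeast growth at or above a set limit in either of two replicates at 10 µM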;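 also: this counterscreen used the strain with wild-type TIM10; 0% = yeast with DMSO and 100% = medium wells lacking yeast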
tim23-1 conf: tim23-1 yeast growth inhibition, confirmed. inhibition, % at 20 µM. S. cerevisiae tim23-1 growth, BacTiter-Glo luminescence, 24 h. shares compounds with tim23-1 inh. 83% of 4,400 active;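 active = inhibition above about 39% in either of two replicate wells at 20 µM, limit read from the data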;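 also: temperature-sensitive tim23-1 mutant grown at 25 °C; 0% = DMSO wells with yeast and 100% = medium wells without yeast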
Starred values were filed as active, the others as inactive; / = not tested or not shown. Most compounds without a hit are left out; they make up all but 3.7% or so of the library.

SMILES	PfHsp90 yeast 2	V-ATPase pHluor	tim10-1 inh	tim23-1 inh	TIM10 inh	tim10-1 conf	TIM10 conf	tim23-1 conf
Cc1ccc2nc(-c3ccc(NC(=O)CN4CCN(c5ccccn5)CC4)cc3)sc2c1	/	-1	0	-21	-7	/	/	/
O=C(O/N=C(\c1ccccc1)c1ccncc1)c1ccccc1F	6	-1	50*	51*	30	37*	/	61*
CCCCOC(=O)c1ccc(NC(=O)c2nn(C)cc2Br)cc1	/	-4	52*	55*	48*	50*	41*	67*
CCOC(=O)N1CCN(C(=O)C2CC(=O)N(c3ccc(C)cc3)C2)CC1 (configuration not stated)	16	-2	-5	17	3	/	/	/
Cc1ccc(-c2cc(C(=O)N3CCN(c4ccc(F)cc4)CC3)c3ccccc3n2)o1	-45	-1	44*	51*	27	26	/	44*
Cc1cc(C)c(S(=O)(=O)/N=C2\C=C(Nc3ccc(C(=O)O)cc3)C(=O)c3ccccc32)c(C)c1	-8	0	43*	60*	24	35*	/	63*
COc1ccc(C(=O)c2c(C(F)(F)F)oc3c2C(=O)c2ccccc2C3=O)cc1OC	-23	10	52*	67*	38	40*	/	68*
Cc1ccc(S/C=C\C(=O)c2ccccc2)cc1	6	0	49*	58*	44*	46*	55*	62*
N/C(=N\OC(=O)/C=C/c1ccccc1)c1ccccc1	-18	3	43*	77*	45*	53*	63*	73*
CC1=CC(=O)C=C(C)C1=NOc1ccc([N+](=O)[O-])cc1	-35	2	62*	57*	47*	65*	38*	69*
CCCCCCCCNC(=O)/C(C#N)=C/c1ccccc1[N+](=O)[O-]	110*	-2	50*	83*	64*	23	70*	47*
CCC(C)Nc1nc(N)c([N+](=O)[O-])c(Nc2ccccc2OC)n1 (configuration not stated)	-80	-1	43*	53*	23	17	/	49*
Cc1ccc(/C(N)=N/OC(=O)c2cc(-c3ccccc3)nc3ccccc23)cc1	-18	-3	70*	84*	86*	64*	86*	80*
Cc1cccc(NC(c2ccc(C)s2)c2ccc3ccc(C)nc3c2O)n1 (configuration not stated)	-8	-2	93*	57*	34	86*	/	45*
Oc1ccccc1-c1n[nH]c(=S)n1Cc1ccccc1	19	-1	5	4	16	/	/	/
CC(C)Oc1ccc(C(=O)/C=C2/C(=O)Nc3ccccc32)cc1	107*	2	69*	88*	76*	76*	69*	85*
COc1cccc(-n2nc(C#N)c(Cl)cc2=O)c1	-38	0	68*	62*	55*	56*	39*	63*
CC1CCCCN1S(=O)(=O)c1ccc(C(=O)N(CCCN(C)C)c2nc3ccc(Br)cc3s2)cc1 (configuration not stated)	-1	-2	16	11	40	/	23	/
O=C(Nc1ccc(Br)c(C(F)(F)F)c1)c1ccccc1	-14	3	58*	73*	68*	50*	3	78*
O=c1c2ccccc2nc(-c2ccc(Cl)c(Cl)c2)n1O	-16	0	49*	79*	62*	30*	55*	73*
Cc1cccn2c(=O)c(C(=O)NC3CCCCC3)c(O)nc12	-10	-2	43*	55*	15	-38	/	44*
O=C(NCCSCc1ccco1)Nc1cc(Cl)cc(Cl)c1	-6	-1	46*	54*	34	35*	/	56*
Nc1cc(C(F)(F)F)ccc1Nc1ccccc1	20	3	34	30	24	/	/	/
O=c1oc(/C=C/c2ccc([N+](=O)[O-])s2)nc2ccccc12	-10	1	60*	54*	35	46*	/	45*
COc1ccc(OC)c(/C=c2\sc3nc(-c4cccs4)nn3c2=O)c1	7	7	49*	53*	28	37*	/	47*
SMILES	PfHsp90 yeast 2	V-ATPase pHluor	tim10-1 inh	tim23-1 inh	TIM10 inh	tim10-1 conf	TIM10 conf	tim23-1 conf
Cc1cccc(/C(N)=N/OC(=O)CCC2CCCCC2)c1	-20	0	50*	64*	62*	56*	75*	72*
Cc1ccc(N2CC(C(=O)Nc3cc(S(=O)(=O)N4CCCCC4)ccc3C)CC2=O)cc1 (configuration not stated)	/	-3	/	/	/	/	/	/
CC(C)OC(=O)c1cc2ccccc2[nH]1	/	-3	6	16	-4	/	/	/
CCCSc1nc2c(cnn2-c2ccc(C)cc2)c(=O)[nH]1	-6	2	14	9	-13	/	/	/
Cc1csc2nc(O)c(C(=O)NC3CCCCC3)c(=O)n12	-118	1	40*	74*	14	10	/	56*
Cc1nc2scc(C)n2c(=O)c1S(=O)(=O)Nc1ccc(N2CCN(C(=O)C(C)C)CC2)cc1	14	0	-12	3	8	/	/	/
O=C(/C=C/c1cccc(C(F)(F)F)c1)Nc1cccc(C(F)(F)F)c1	105*	1	55*	72*	58*	56*	53*	69*
COC(=O)c1cccc2c1-c1ccccc1/C2=N/O	-21	-3	59*	65*	33	38*	/	56*
Cc1ccc(/C(N)=N/OC(=O)c2ccc(Cl)cc2Cl)cc1	-100	3	47*	80*	88*	25	-1	44*
CCC1(CC)NC(=O)N(CC(=O)OCC(=O)Nc2ccc(OC(F)(F)F)cc2)C1=O	/	-3	-7	-3	-2	/	/	/
COc1cc(C(C[N+](=O)[O-])c2c(N)n(C)c(=O)n(C)c2=O)ccc1O (configuration not stated)	-6	1	-4	48	28	/	/	/
Cn1nc(N2CCN(S(=O)(=O)c3ccccc3)CC2)c(=O)n(C)c1=O	16	0	11	14	7	/	/	/
C=CCNC(=O)[C@H]1N2C(=O)c3ccccc3C2SC1(C)C (some centres not stated)	-6	0	-4	6	12	/	/	/
CC1=C(C(=O)N(C)C)CC(CC(=O)NCc2cccs2)C(=O)N1CCC1=CCCCC1 (configuration not stated)	/	-3	/	/	/	/	/	/
O=C(OC1CCCCC1=O)c1ccc(F)c(S(=O)(=O)N2CCOCC2)c1 (configuration not stated)	20	-2	2	12	1	/	/	/
COc1ccc(-c2csc(N)n2)cc1	19	-3	20	14	11	/	/	/
